We go through 40 compounds from PubChem BioAssay (NCI).

SMILES strings stand for the structures. This is part of a sample that, as a whole, favours compounds with a hit. Of some 83,000 tested, about 20% had one in any assay.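 How to read the values: 0–100, growth inhibition (40 = 60% inhibited); 0, no net growth; -100 to 0, cell death (-40 = 40% of starting cells died; -100 = all dead).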 Values without a mark were called inactive. Calls of active or inactive are those of the source.

This experiment has as its system RPMI-8226 leukemia. The experiment can be described thus: NCI-60 one-dose screen, 48 h (100 = growth as untreated, 0 = no growth, -100 = all killed). Particulars: 10 µM unless noted. How it is done:
Growth inhibition of the RPMI-8226 human tumor cell line is measured as a screen for anti-cancer activity. Cells are grown in 96 well plates and exposed to the test compound for 48 hours. Compounds are tested at a single concentration, which is 10^-5 M for most compounds. The reported endpoint is percent growth (GI% or GIPRCNT), where numbers from 0 - 100% represent growth inhibition, and numbers from -100% - 0 represent cell death. For example, a value of 40 represents 60% growth inhibition. A value of 0 means no net growth occurred over the course of the experiment. A value of -40 indicates 40% of cells at the beginning of the experiment died by the end of the experiment. A value of -100 means all cells are dead at the end of the experiment.
NCI-60 Human Tumor Cell Lines Screen was performed using the standard one-dose NCI protocol, which is described in more detail at https://dtp.cancer.gov/discovery_development/nci-60/default.htm.
Compounds with GIPRCNT values below 10 were considered active. Activity score was based on GIPRCNT using the following formula: […]
Score is 0 for GIPRCNT values of 100 or above, 50 for GIPRCNT values of 0, and 100 for GIPRCNT values of -100.
Consider `CCCCCCOc1ccc(/C=N/Nc2cc(C)nc3ccc(Br)cc23)cc1`, for which the growth is -42.4% (active).

As for `CCCNC(=O)Oc1ccc(/C(=C(\C)c2ccccc2)c2ccc(OCCN3CCCCC3)cc2)cc1`, the growth was 57.7%.

Regarding `CC[C@@]12C=CCN3CC[C@]4(c5cc(NC(=O)COc6cc(OCC(=O)Nc7cc8c(cc7OC)N(C)[C@H]7[C@@](O)(C(=O)OC)[C@H](OC(C)=O)[C@]9(CC)C=CCN%10CC[C@]87[C@@H]%109)cc7oc(-c8ccccc8)cc(=O)c67)c(OC)cc5N(C)[C@@H]4[C@](O)(C(=O)OC)[C@H]1OC(C)=O)[C@H]32`, the growth is 8.92% (active).

Regarding `CN1CCN(CC#CCNC(=O)[C@]23CCC(C)(C)C[C@H]2C2=CC[C@@H]4[C@@]5(C)Cc6c([nH]c7ccccc67)C(C)(C)[C@@H]5CC[C@@]4(C)[C@]2(C)CC3)CC1`, the growth is 53.2%.

With `COc1ccc(C(=O)c2cc(C)c(OC)c(C)c2)c(OC)c1O`, the growth was 25.9%.

On to `CC(=O)[C@@H]1CC[C@]2(C(=O)n3ccnc3)CC[C@]3(C)[C@H](CC[C@@H]4[C@@]5(C)Cc6c([nH]c7ccccc67)C(C)(C)[C@@H]5CC[C@]43C)[C@@H]12`, for which the growth is 72.7%.

Turning to `CC(=O)Nc1ccc(S(=O)(=O)NC2CCCCC2)cc1`, the growth was 94.3%.

As for `COc1ccc(-c2cnnc3c(-c4cccc(C(F)(F)F)c4)cnn23)cc1`, the growth is 45.8%.

Consider `CC(N)C(=O)NNc1n[nH]c(=S)n1N` (stereo not given), for which the growth was 104%.

Take `COc1cc2c(cc1[N+](=O)[O-])-c1ccc([N+](=O)[O-])cc1/C2=N\O`: the growth is 84%.

As for `COc1cc(C(=O)/C=C/c2c(C)n([O-])c3ccc(Cl)cc3[n+]2=O)cc(OC)c1OC`, the growth was -35.2% (active).

Regarding `COc1ccc(/C=C\c2nc3ccccc3s2)cc1OP(=O)(O)O`, the growth was 22.7%.

Take `Cc1ccc(-c2csc(/N=C3\C(=O)Nc4ccccc43)n2)cc1`: the growth was -20.2% (active).

As for `CC(C)CN(C(=O)c1ccc(Cl)cc1)c1c(N)n(CC(C)C)c(=O)[nH]c1=O`, the growth is 84.8%.

As to `O=C(CN1CCOCC1)Nc1ccc2ncnc(Nc3ccc(Oc4cccc(F)c4)c(Cl)c3)c2c1`, the growth is 55.7%.

`C=C(C)[C@@H]1CC[C@]2(C(=O)NCC(=O)OC)CC[C@]3(C)[C@H](CC[C@@H]4[C@@]5(C)Cc6c([nH]c7ccccc67)C(C)(C)[C@@H]5CC[C@]43C)[C@@H]12`: the growth was 53.2%.

Turning to `O=C(O)/C=C\C(=O)N1C/C(=C\c2ccccc2Cl)C(=O)/C(=C/c2ccccc2Cl)C1`, the growth was 3.9% (active).

`O=S(=O)(c1cccc(NC2=Nc3cccc4cccc2c34)c1)N1CCCC1`: the growth was 48.8%.

For `NC(=O)c1ccc[n+](CC(=O)N2CCN(c3cc4c(cc3F)c(=O)c(C(=O)O)cn4C3CC3)CC2)c1`, the growth is 74.3%.

Turning to `COc1ccc(/C(=C\c2ccccc2)C(=O)O)cc1OC`, the growth is 102%.

Turning to `CN1CCN(Cc2ccc(NC(=O)c3cncc(C#Cc4cnccc4C(F)(F)F)c3)cc2C(F)(F)F)CC1`, the growth is 70.6%.

With `c1ccc(-c2nn(-c3ccccc3)[n+](-c3ccccc3-c3ccccc3)n2)cc1`, the growth was 15.3%.

For the compound `COc1cc2nc(-c3ccc(C(F)(F)F)cc3)cc(OCCN3CCC(O)CC3)c2cc1OC`, the growth is 41.2%.

As to `COc1ccc(OC)c(/C=C/[C@H]2O[C@@H](C)[C@H](O)[C@@H]2O)c1`, the growth was 95.3%.

Consider `CC(C)Sc1nc(NN)c(C#N)c(-c2ccccc2)n1`, for which the growth is 100%.

As to `COc1ccccc1N1CCN(C(=O)c2ccc3nc(NC(=O)c4ccc(NCCc5ccccc5)c([N+](=O)[O-])c4)sc3c2)CC1`, the growth is 92.3%.

In the case of `NC(=O)c1cccc(-c2ccccc2N2CCCCC2)c1`, the growth was 74.2%.

On to `COc1cc(CCNc2nc3cc(N)cc(N)c3nc2-c2ccccc2)cc(OC)c1`, for which the growth is -39.6% (active).

Consider `CCOC(=O)c1c(C)nc2c(c1N)C(=O)C(=O)N2Cc1ccc(C(F)(F)F)cc1`, for which the growth is 27.2%.

For the compound `C=C(C)[C@@H]1CC[C@]2(C(=O)NCCCN(CCC#N)CCC#N)CC[C@]3(C)[C@H](CC[C@@H]4[C@@]5(C)CCC(=O)C(C)(C)[C@@H]5CC[C@]43C)[C@@H]12`, the growth was 101%.

With `COc1cc2nc(-c3ccc(C#N)cc3)[nH]c(=O)c2cc1OC`, the growth was 135%.

Regarding `COc1ccccc1C(C[N+](=O)[O-])c1c(-c2ccccc2)[nH]c2cc(C)ccc12` (stereo not given), the growth was 61.5%.

For the compound `O=C(Nc1ccc2cc3ccc(NC(=O)NC4CCCCC4)cc3nc2c1)NC1CCCCC1`, the growth is 85.6%.

As to `CN1CCCC1=Nc1ccccc1`, the growth was 107%.

As for `O=C(Nc1nc2ccc(C(=O)N3CCN(c4ccc(Cl)c(Cl)c4)CC3)cc2s1)c1ccc(NCCc2ccccc2)c([N+](=O)[O-])c1`, the growth was 85.5%.

For `CCCOc1nc(SCCC)nc2c1cnn2-c1ccccc1`, the growth was 152%.

For the compound `CC(O)/C=C/C=C/C(O)CC/C=C/C(=O)NCC(C)(C)O` (stereo not given), the growth was 100%.

On to `CSc1nnc2c(=O)n(C)c(=O)n(C)c2n1`, for which the growth is 75.8%.

Turning to `Clc1cc(Cl)cc(N2N=C(c3cccc(Nc4ccncc4)c3)CC2c2ccc(Br)cc2)c1` (stereo not given), the growth is 21.3%.

On to `O=c1[nH]nc(-c2ccc(Br)cc2)cc1Cc1ccc(O)cc1`, for which the growth is 53.8%.
